Test [1] in a line: qHTS assay to identify small molecule antagonists of the estrogen receptor alpha (ER-alpha) signaling pathway using the BG1 cell line in the presence of 0.1 nM 17-beta-estradiol - cell viability counter screen (AID 1259241). Note: nearly all actives have a fitted effect of over 40% in size. Note: potency is the fitted concentration of half-maximal effect. In short, it runs like this:
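Following 5 days in phenol red-free medium with charcoal-stripped serum, VM7Luc4E2 cells received test compounds alongside 0.1 nM 17beta-estradiol (final) at 37C for 22 hr. Live cells were then quantified via protease-substrate fluorescence.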
A general note: In qHTS, concentration-response curves come from the screen itself.

The nature of test [2]: qHTS assay to identify small molecule antagonists of the androgen receptor (AR) signaling pathway using the MDA cell line in the presence of 0.5 nM R1881 - cell viability counter screen (AID 1259242). Note: nearly all actives have a fitted effect of over 45% in size. In short, it runs like this: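 Human breast carcinoma MDA-kb2 cells, cultured without CO2, receive compounds alongside 0.5 nM (final) R1881 agonist. After 16 hr at 37C, viability is taken as live-cell protease signal.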

The nature of test [3]: qHTS assay to identify small molecule HDAC inhibitors (AID 1259364).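 Note: wild-type HCT-116 cells with endogenous class I/II HDAC activity; top concentration of the series differs between compounds; nearly all actives have a fitted effect of over 45% in size.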 In short, it runs like this: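 After a 2 hr compound incubation (37C, 5% CO2), HCT-116 cells seeded at 1,500/well the day before received HDAC-Glo reagent; signal read as luminescence after 30 min at room temperature.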
A short description of test [4]: qHTS assay to identify small molecule HDAC inhibitors - cell viability counter screen (AID 1259365). Note: series mostly up to about 92 µM; nearly all actives have a fitted effect of over 50% in size. In short, it runs like this:
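HCT-116 wild-type, overnight attachment; 2hr drug exposure, 37C; CellTiter-Glo luminescent ATP readout after 30min RT.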

A short description of test [5]: qHTS assay to identify small molecule agonists of the sonic hedgehog signaling (Shh) pathway - cell viability counter screen (AID 1259366). Note: nearly all actives have a fitted effect of over 50% in size. Note: potency is the fitted concentration of half-maximal effect. In short, it runs like this:
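Compounds in DMSO were pin-transferred onto 3T3 Gli1-Luc cells that had settled 4hr; plates then stood 24hr at 37C and 5% CO2. One hour before the end, CellTiter-Fluor was added and fluorescence recorded.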

Test [6] can be described thus: qHTS assay to identify small molecule agonists of the sonic hedgehog signaling (Shh) pathway (AID 1259368; calls by dose curve;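 note: NIH/3T3-derived 3T3Gli1-Luc cells carrying a stable Gli1-driven firefly luciferase reporter; series mostly up to about 92 µM; nearly all actives have a fitted effect of over 15% in size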). In short, it runs like this: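 Stable NIH/3T3 Gli1-Luc reporter clone; 24 hr cpd exposure after a 4 hr settling period; luminescence endpoint.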
Test [7] in a line: qHTS assay to identify small molecule antagonists of the sonic hedgehog signaling (Shh) pathway (AID 1259369; calls by dose curve; note: nearly all actives have a fitted effect of over 45% in size; note: potency is the fitted concentration of half-maximal effect). In short, it runs like this:
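Gli1 transcriptional reporter (firefly Luc) in NIH/3T3 background, conditioned-medium activated. 24hr exposure, luminescence endpoint.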

The nature of test [8]: qHTS assay to identify small molecule agonists of the androgen receptor (AR) signaling pathway in the presence of an antagonist - cell viability counter screen (AID 1259379). Note: nearly all actives have a fitted effect of over 25% in size. Note: potency is the fitted concentration of half-maximal effect. In short, it runs like this:
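Counter screen for cell viability run in parallel with the AR agonist-mode luciferase assay. MDA-kb2 cells were co-treated with nilutamide (3.0uM final) and compounds, then incubated 16 hr at 37C, and CellTiter-Fluor fluorescence was measured.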

The nature of test [9]: qHTS assay to identify small molecule agonists of the estrogen receptor beta (ER-beta) signaling pathway - cell viability counter screen (AID 1259380). Note: nearly all actives have a fitted effect of over 30% in size. Note: potency is the fitted concentration of half-maximal effect. In short, it runs like this:
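In this qHTS counter screen, HEK293T cells carrying an ER-beta/UAS beta-lactamase reporter, grown in 2% charcoal-stripped FBS, received compound for 16 hr; ATP-based CellTiter-Glo luminescence was then read after 30 min at room temperature.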

Test [10] can be described thus: qHTS assay to identify small molecule antagonists of the estrogen receptor beta (ER-beta) signaling pathway - cell viability counter screen (AID 1259382). Note: nearly all actives have a fitted effect of over 55% in size. Note: potency is the fitted concentration of half-maximal effect. In short, it runs like this:
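HEK293T ER-beta-UAS-bla, 2% charcoal-stripped FBS; compounds + 1nM E2 16 hr 37C; CellTiter-Glo luminescence, 30 min RT.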

The nature of test [11]: qHTS assay to identify small molecule agonists or antagonists of the thyroid stimulating hormone receptor (TSHR) signaling pathway - wild type cell line counter screen (AID 1259384; calls by dose curve). In short, it runs like this: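 Wild-type Hek293 cells, 800/well, 18 h at 37C, then compound with Ro20-1724 for 30 min RT. cAMP by HTRF (cAMP-d2/anti-cAMP cryptate), 1 h RT, fluorescence read. 15 concentrations, triplicates.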

In test [12] the target is Thyrotropin receptor (Homo sapiens) (UniProt P16473). Briefly: qHTS assay to identify small molecule antagonists of the thyroid stimulating hormone receptor (TSHR) signaling pathway (AID 1259385; calls by dose curve; note: nearly all actives have a fitted effect of over 20% in size). In short, it runs like this:
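TSHR-HEK293 cells (800/well) plated 18 h, then compounds with Ro20-1724 and TSH at 1.5 ng/mL final, 30 min at room temperature. cAMP quantified by HTRF (cAMP-d2/anti-cAMP-cryptate, 1 h); 15 concentrations in triplicate.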

A short description of test [13]: qHTS assay to identify small molecule agonists of the estrogen receptor alpha (ER-alpha) signaling pathway in the presence of an antagonist - cell viability counter screen (AID 1259386).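 Note: cells exposed to compounds for 22 h at 37 °C before the viability read; nearly all actives have a fitted effect of over 30% in size.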 Note: potency is the fitted concentration of half-maximal effect. In short, it runs like this: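 Steps: 5-day stripped-FBS culture; seed and incubate 24hr; add ICI-182,780 (10.0nM final); pin 15-point compound titration; incubate 22hr at 37C; add CellTiter-Fluor at 21hr; read fluorescence.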

The nature of test [14]: qHTS assay to identify small molecule antagonists of the sonic hedgehog signaling (Shh) pathway - cell viability counter screen (AID 1259367). Note: nearly all actives have a fitted effect of over 55% in size. Note: potency is the fitted concentration of half-maximal effect. In short, it runs like this:
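Tox21 library chemicals were tested on a Gli1-Luc NIH/3T3 clone (2,000 cells/well) stimulated by conditioned medium; viability was quantified as fluorescence from CellTiter-Fluor reagent added at 23 hr.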

The target of test [15] is Estrogen receptor (Homo sapiens) (UniProt P03372). Briefly: qHTS assay to identify small molecule agonists of the estrogen receptor alpha (ER-alpha) signaling pathway in the presence of an antagonist (AID 1259383; calls by dose curve; note: nearly all actives have a fitted effect of over 15% in size; note: potency is the fitted concentration of half-maximal effect; for activation: top concentration of the series differs between compounds). In short, it runs like this: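 ER-alpha agonism measured under antagonist challenge: 10.0nM ICI-182,780 (final) plus compound, 15 concentrations, 22hr, VM7Luc4E2 ERE-luciferase cells. Read by luminescence.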
Estrogen receptor (Homo sapiens), sequence (P03372 whole entry, looked up): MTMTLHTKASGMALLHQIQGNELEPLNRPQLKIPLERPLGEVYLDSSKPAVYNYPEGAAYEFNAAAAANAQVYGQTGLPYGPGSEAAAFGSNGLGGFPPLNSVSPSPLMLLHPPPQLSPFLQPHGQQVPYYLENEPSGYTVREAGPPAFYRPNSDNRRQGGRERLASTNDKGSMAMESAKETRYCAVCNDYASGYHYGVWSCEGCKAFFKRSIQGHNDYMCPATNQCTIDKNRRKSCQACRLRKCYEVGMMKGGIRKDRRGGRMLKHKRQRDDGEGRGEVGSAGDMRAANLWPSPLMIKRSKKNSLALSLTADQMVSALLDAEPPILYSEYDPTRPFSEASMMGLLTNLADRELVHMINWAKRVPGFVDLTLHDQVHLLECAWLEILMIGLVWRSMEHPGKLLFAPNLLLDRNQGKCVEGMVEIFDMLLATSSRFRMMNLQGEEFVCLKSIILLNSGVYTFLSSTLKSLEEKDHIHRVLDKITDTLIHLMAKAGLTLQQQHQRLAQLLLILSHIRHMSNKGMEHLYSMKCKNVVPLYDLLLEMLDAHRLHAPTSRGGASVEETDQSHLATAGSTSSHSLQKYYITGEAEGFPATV

Test [16] concerns the target Estrogen receptor beta (Homo sapiens) (UniProt Q92731). Briefly: qHTS assay to identify small molecule agonists of the estrogen receptor beta (ER-beta) signaling pathway (AID 1259377; active = well fitted activation curve with a large enough effect in the signal ratio in the repeat runs, not every such curve was filed as active; the % refers to the signal ratio). In short, it runs like this: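 qHTS in ER-beta-UAS-bla HEK293T cells: 6 hr settling, then 16 hr compound at 37C, then LiveBLAzer substrate 2 h at RT before fluorescence reading.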
Test [17] shares this target. As to the kind of experiment: qHTS assay to identify small molecule antagonists of the estrogen receptor beta (ER-beta) signaling pathway (AID 1259378; active = well fitted inhibition curve with a large enough effect in the signal ratio in the repeat runs, not every such curve was filed as active; the % refers to the signal ratio). In short, it runs like this:
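ER-beta-UAS-bla HEK293T cells in 2% charcoal-stripped FBS medium treated with compound plus 1nM final 17-beta-estradiol for 16 hr at 37C. Beta-lactamase reporter read by FRET substrate fluorescence after 2 hours at room temperature.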

This is an account of results in PubChem BioAssay (Tox21).

“And” between values parts separate entries of the source, which are not always exact repeats. Equal entries are not always repeated. Records with an inconclusive call do not appear. Some compounds were tested as several samples or in several runs, with calls that do not always agree. The source made the active and inactive calls. Unless noted, calls come from the whole dose curve; as a rule, active = well fitted curve in the direction sought with a large enough effect in the repeat runs; inconclusive = weak or mixed curves; inactive = no such curve, though single readings can be large; an effect the other way counts as inactive or inconclusive.

Thyrotropin receptor (Homo sapiens), sequence (P16473 whole entry, looked up): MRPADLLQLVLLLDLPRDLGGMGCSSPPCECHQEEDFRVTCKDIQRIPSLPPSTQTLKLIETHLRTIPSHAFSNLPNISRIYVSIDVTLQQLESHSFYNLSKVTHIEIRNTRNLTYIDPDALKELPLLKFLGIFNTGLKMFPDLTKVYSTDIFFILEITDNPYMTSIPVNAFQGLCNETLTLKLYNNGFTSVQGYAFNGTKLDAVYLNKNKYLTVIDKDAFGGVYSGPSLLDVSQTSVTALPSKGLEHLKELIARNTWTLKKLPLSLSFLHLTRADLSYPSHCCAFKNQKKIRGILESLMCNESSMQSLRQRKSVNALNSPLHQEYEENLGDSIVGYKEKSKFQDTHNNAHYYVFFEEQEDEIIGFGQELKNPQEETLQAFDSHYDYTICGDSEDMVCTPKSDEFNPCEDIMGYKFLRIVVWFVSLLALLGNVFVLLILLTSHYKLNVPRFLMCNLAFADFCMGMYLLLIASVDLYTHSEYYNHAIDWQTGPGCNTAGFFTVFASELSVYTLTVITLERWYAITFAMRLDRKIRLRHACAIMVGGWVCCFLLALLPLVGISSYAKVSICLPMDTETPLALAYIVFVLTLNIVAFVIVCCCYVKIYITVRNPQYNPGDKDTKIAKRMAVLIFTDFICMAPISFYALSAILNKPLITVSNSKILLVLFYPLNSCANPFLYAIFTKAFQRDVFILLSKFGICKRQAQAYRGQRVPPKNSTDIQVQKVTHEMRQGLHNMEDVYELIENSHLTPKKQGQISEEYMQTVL
Estrogen receptor beta (Homo sapiens), sequence (Q92731 whole entry, looked up): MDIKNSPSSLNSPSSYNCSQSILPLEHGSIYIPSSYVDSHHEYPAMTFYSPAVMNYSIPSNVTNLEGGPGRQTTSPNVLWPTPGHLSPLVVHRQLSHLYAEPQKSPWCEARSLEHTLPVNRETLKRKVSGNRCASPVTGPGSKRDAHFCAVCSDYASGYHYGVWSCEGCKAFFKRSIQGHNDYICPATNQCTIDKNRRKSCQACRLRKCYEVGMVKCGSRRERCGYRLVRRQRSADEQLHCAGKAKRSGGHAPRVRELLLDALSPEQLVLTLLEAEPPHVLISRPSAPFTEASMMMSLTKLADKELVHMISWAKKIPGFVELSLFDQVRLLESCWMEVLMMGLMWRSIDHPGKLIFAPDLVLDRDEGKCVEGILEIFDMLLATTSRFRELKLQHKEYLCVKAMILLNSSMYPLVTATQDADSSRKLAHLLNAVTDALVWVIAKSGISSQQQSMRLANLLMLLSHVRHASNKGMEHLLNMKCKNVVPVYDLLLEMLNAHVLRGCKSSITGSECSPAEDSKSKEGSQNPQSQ

On to `CN(C)CCc1c[nH]c2ccccc12`, for which the Potency result in test [1], in test [2], in test [3], in test [4], in [5] and in [6] was “inactive” throughout. Further, the Potency entry in test [7], in test [8], in [9], in [10], in test [11] and in test [12] was “inactive” each time. Moreover, the Potency entry in test [13] is “inactive”.
For `C[C@]12C/C(=C/O)C(=O)C[C@@H]1CC[C@@H]1[C@@H]2CC[C@@]2(C)[C@H]1CC[C@]2(C)O`, the Potency result in [1], in [2], in test [3], in test [6], in [11] and in [12] was “inactive” each time. In [13], the Potency entry was “inactive”. The Potency in test [5] is 55 µM (active) and 21.1 µM (active); in test [14], 61.7 µM (active); in test [7], 15.5 µM (active); in [8], 61.7 µM (active) and inactive; in test [9], 49 µM (active) and 26.6 µM (active); in test [10] it was 49 µM (active). Moreover, the Potency in test [15] is 8.71 µM (active) and 21.1 µM (active).
Regarding `C1=CCC=C1`, the Potency result in test [1], in [2], in test [3], in test [4], in test [5] and in test [14] was “inactive” in each case. The Potency result in test [6], in [7], in test [8], in test [9], in [10] and in [13] was “inactive” in each case.
`CCc1cccc(C)c1N(C(=O)CCl)[C@@H](C)COC`: the Potency entry in [1], in test [2], in [3], in test [4], in [5] and in test [14] was “inactive” in each case. Further, the Potency entry in test [6], in test [16], in [8], in [9], in test [10] and in test [11] was “inactive” throughout. Further, the Potency entry in [12] and in test [13] was “inactive” each time.
For the molecule `c1cc[n+]2c(c1)-c1cccc[n+]1CC2`, the Potency in test [1] was 26.6 µM (active); in [13] it was 29.8 µM (active). Moreover, the Potency result in test [2], in test [3], in test [4], in [14], in test [8] and in test [9] was “inactive” in each case. In addition, the Potency result in test [10], in test [15], in test [11] and in test [12] was “inactive” in each case.
Turning to `CNC(=O)O/N=C(\C)C(C)S(C)(=O)=O` (stereo not given), the Potency result in [1], in test [2], in [3], in test [4], in test [5] and in test [8] was “inactive” throughout. Besides, the Potency entry in test [9], in test [10], in test [11], in [12] and in [13] was “inactive” each time. Moreover, in test [7], the Potency is 282 µM (active).
Take `N#CCCl`: the Potency result in test [1], in test [2], in test [3], in test [4], in [5] and in test [14] was “inactive” each time. The Potency result in test [6], in test [7], in [15], in test [11], in test [12] and in [13] was “inactive” each time. In addition, the Potency in [9] was 25.4 µM (active).
On to `Oc1ccc2[nH]cc(CCCCN3CC=C(c4ccccc4)CC3)c2c1`, for which the Potency entry in [1], in test [2], in test [3], in [4], in test [14] and in test [6] was “inactive” throughout. The Potency result in test [17], in test [10], in [11], in [12] and in [13] was “inactive” each time. Further, the Potency in [7] was 3.35 µM (active); in [9], 29.8 µM (active).
As to `Clc1cc(Cl)c(-c2cc(Cl)c(Cl)cc2Cl)cc1Cl`, the Potency result in [1], in [2], in test [3], in test [4], in [5] and in test [14] was “inactive” throughout. Besides, the Potency entry in [6], in test [7], in test [9], in test [10], in test [11] and in test [13] was “inactive” each time.
